{"source": "the supplement of paper PMC11628255", "about": "“Interference of metal ions on the bioluminescent signal of firefly, Renilla, and NanoLuc luciferases in high-throughput screening assays” (Frontiers in Chemistry, 2024)", "test_system": "firefly luciferase (FLuc)", "experiment": "residual bioluminescent signal relative to negative (DMSO) control; higher = less interference (more residual luciferase signal)", "method": "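Purified luciferase (FLuc 10 nM + 10 uM D-luciferin; NLuc 10 pM + 10 uM furimazine; RLuc 50 pM + 2 uM coelenterazine) in 384-well plates; metal salt pre-incubated with enzyme 10 min at RT, substrate added and luminescence read after 10 min. Signal normalised to plate DMSO negative control (% N_VALUE = x/mean neg *100); triplicate wells at 0.01, 1 and 5 mM salt.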", "key": {"[1]": {"conditions": "metal salt concentration 0.01 mM, HEPES conditions (100 mM HEPES, 5 mM MgSO4, 10 uM ATP, pH 7.5)"}, "[2]": {"conditions": "metal salt concentration 0.01 mM, screening conditions (0.5 mM Tris, 50 mM glycine, 0.5 mM EDTA, 5 mM MgSO4, 10 uM ATP, pH 7.6)"}, "[3]": {"conditions": "metal salt concentration 1 mM, HEPES conditions (100 mM HEPES, 5 mM MgSO4, 10 uM ATP, pH 7.5)"}, "[4]": {"conditions": "metal salt concentration 1 mM, screening conditions (0.5 mM Tris, 50 mM glycine, 0.5 mM EDTA, 5 mM MgSO4, 10 uM ATP, pH 7.6)"}, "[5]": {"conditions": "metal salt concentration 5 mM, HEPES conditions (100 mM HEPES, 5 mM MgSO4, 10 uM ATP, pH 7.5)"}, "[6]": {"conditions": "metal salt concentration 5 mM, screening conditions (0.5 mM Tris, 50 mM glycine, 0.5 mM EDTA, 5 mM MgSO4, 10 uM ATP, pH 7.6)"}}, "note": "± gives the standard deviation of the averaged measurements.", "data": [{"smiles": "O.O.O.O.O.O.O.O=S(=O)([O-])[O-].[Mg+2]", "note": "[magnesium sulfate]", "values": [{"measurement": "residual bioluminescent signal", "setting": "[1]", "result": "78.3 ± 4.9", "unit": "%"}, {"measurement": "residual bioluminescent signal", "setting": "[2]", "result": "71.5 ± 6.5", "unit": "%"}, {"measurement": "residual bioluminescent signal", "setting": "[3]", "result": "77.4 ± 17", "unit": "%"}, {"measurement": "residual bioluminescent signal", "setting": "[4]", "result": "68 ± 5.2", "unit": "%"}, {"measurement": "residual bioluminescent signal", "setting": "[5]", "result": "55.5 ± 13", "unit": "%"}, {"measurement": "residual bioluminescent signal", "setting": "[6]", "result": "47.7 ± 6.9", "unit": "%"}]}, {"smiles": "[Cl][Fe][Cl]", "note": "[iron(II) chloride]", "values": [{"measurement": "residual bioluminescent signal", "setting": "[1]", "result": "28.9 ± 6.8", "unit": "%"}, {"measurement": "residual bioluminescent signal", "setting": "[2]", "result": "108 ± 1.6", "unit": "%"}, {"measurement": "residual bioluminescent signal", "setting": "[3]", "result": "1.76 ± 0.23", "unit": "%"}, {"measurement": "residual bioluminescent signal", "setting": "[4]", "result": "0.343 ± 0.046", "unit": "%"}, {"measurement": "residual bioluminescent signal", "setting": "[5]", "result": "0.814 ± 0.7", "unit": "%"}, {"measurement": "residual bioluminescent signal", "setting": "[6]", "result": "0.369 ± 0.091", "unit": "%"}]}, {"smiles": "[Cl][Fe]([Cl])[Cl]", "note": "[iron(III) chloride]", "values": [{"measurement": "residual bioluminescent signal", "setting": "[1]", "result": "15.5 ± 8.2", "unit": "%"}, {"measurement": "residual bioluminescent signal", "setting": "[2]", "result": "1.32 ± 0.63", "unit": "%"}, {"measurement": "residual bioluminescent signal", "setting": "[3]", "result": "1.09 ± 0.62", "unit": "%"}, {"measurement": "residual bioluminescent signal", "setting": "[4]", "result": "0.712 ± 0.4", "unit": "%"}, {"measurement": "residual bioluminescent signal", "setting": "[5]", "result": "1.9 ± 1.9", "unit": "%"}, {"measurement": "residual bioluminescent signal", "setting": "[6]", "result": "0.29 ± 0.046", "unit": "%"}]}, {"smiles": "O=C([O-])[O-].[K+].[K+]", "note": "[potassium carbonate]", "values": [{"measurement": "residual bioluminescent signal", "setting": "[1]", "result": "84.3 ± 17", "unit": "%"}, {"measurement": "residual bioluminescent signal", "setting": "[2]", "result": "81.3 ± 3", "unit": "%"}, {"measurement": "residual bioluminescent signal", "setting": "[3]", "result": "83.9 ± 16", "unit": "%"}, {"measurement": "residual bioluminescent signal", "setting": "[4]", "result": "85.8 ± 6.4", "unit": "%"}, {"measurement": "residual bioluminescent signal", "setting": "[5]", "result": "67.9 ± 15", "unit": "%"}, {"measurement": "residual bioluminescent signal", "setting": "[6]", "result": "49.2 ± 8.7", "unit": "%"}]}, {"smiles": "O=S(=O)([O-])[O-].[Mn+2]", "note": "[manganese(II) sulfate]", "values": [{"measurement": "residual bioluminescent signal", "setting": "[1]", "result": "85 ± 11", "unit": "%"}, {"measurement": "residual bioluminescent signal", "setting": "[2]", "result": "82.6 ± 4.7", "unit": "%"}, {"measurement": "residual bioluminescent signal", "setting": "[3]", "result": "80.6 ± 12", "unit": "%"}, {"measurement": "residual bioluminescent signal", "setting": "[4]", "result": "77.1 ± 3.5", "unit": "%"}, {"measurement": "residual bioluminescent signal", "setting": "[5]", "result": "79.4 ± 13", "unit": "%"}, {"measurement": "residual bioluminescent signal", "setting": "[6]", "result": "57.4 ± 8.1", "unit": "%"}]}, {"smiles": "[Cl-].[Na+]", "note": "[sodium chloride]", "values": [{"measurement": "residual bioluminescent signal", "setting": "[1]", "result": "102 ± 17", "unit": "%"}, {"measurement": "residual bioluminescent signal", "setting": "[2]", "result": "104.5 ± 0.25", "unit": "%"}, {"measurement": "residual bioluminescent signal", "setting": "[3]", "result": "103 ± 19", "unit": "%"}, {"measurement": "residual bioluminescent signal", "setting": "[4]", "result": "101 ± 5.4", "unit": "%"}, {"measurement": "residual bioluminescent signal", "setting": "[5]", "result": "92.4 ± 2", "unit": "%"}, {"measurement": "residual bioluminescent signal", "setting": "[6]", "result": "79.7 ± 3.2", "unit": "%"}]}, {"smiles": "O=S(=O)([O-])[O-].[Fe+2]", "note": "[iron(II) sulfate]", "values": [{"measurement": "residual bioluminescent signal", "setting": "[1]", "result": "10.5 ± 3.6", "unit": "%"}, {"measurement": "residual bioluminescent signal", "setting": "[2]", "result": "109 ± 9.9", "unit": "%"}, {"measurement": "residual bioluminescent signal", "setting": "[3]", "result": "1.09 ± 0.23", "unit": "%"}, {"measurement": "residual bioluminescent signal", "setting": "[4]", "result": "0.237 ± 0.14", "unit": "%"}, {"measurement": "residual bioluminescent signal", "setting": "[5]", "result": 1.22, "unit": "%"}, {"measurement": "residual bioluminescent signal", "setting": "[6]", "result": "0.237 ± 0.21", "unit": "%"}]}]}
